In PubChem BioAssay (Tox21) one finds Potency data, which are given here for eight compounds.

The nature of assay [1]: Nuclear factor erythroid 2-related factor 2/antioxidant responsive element (Nrf2/ARE) small molecule agonists: qHTS cell viability counter screen in human keratinocytes (AID 1919968; active = well fitted curve in the direction sought with a large enough effect in the repeat runs; an effect the other way counts as inactive or inconclusive; note: nearly all actives have a fitted effect of over 55% in size; note: potency is the fitted concentration of half-maximal effect). The method, boiled down:
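Parallel cytotoxicity read: KeratinoSens HaCaT cells, compound treatment 23 h, viability by CellTiter-Fluor fluorescence 1 h post-reagent.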
On the technique in general: In qHTS, concentration-response curves come from the screen itself.

Assay [2] can be described thus: Nuclear factor erythroid 2-related factor 2/antioxidant responsive element (Nrf2/ARE) small molecule agonists: luciferase reporter gene qHTS assay in human keratinocytes (AID 1919969). Note: nearly all actives have a fitted effect of over 35% in size. Note: potency is the fitted concentration of half-maximal effect.
In assay [3] the target is Gonadotropin-releasing hormone receptor (Homo sapiens) (UniProt P30968). The assay is described as follows: Human gonadotropin-releasing hormone receptor (GnRHR) small molecule agonists, calcium flux assay in GnRHR-HEK293 cells (AID 1920063). Note: nearly all actives have a fitted effect of over 35% in size. The procedure, abridged: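 Calcium flux, agonist mode, human GnRHR stably integrated in HEK293; dye 1 h at 37 C before compound; Ex/Em=480/540 kinetic read, 3 min; 15 concentrations, triplicate.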
Gonadotropin-releasing hormone receptor (Homo sapiens), sequence (P30968 whole entry, looked up): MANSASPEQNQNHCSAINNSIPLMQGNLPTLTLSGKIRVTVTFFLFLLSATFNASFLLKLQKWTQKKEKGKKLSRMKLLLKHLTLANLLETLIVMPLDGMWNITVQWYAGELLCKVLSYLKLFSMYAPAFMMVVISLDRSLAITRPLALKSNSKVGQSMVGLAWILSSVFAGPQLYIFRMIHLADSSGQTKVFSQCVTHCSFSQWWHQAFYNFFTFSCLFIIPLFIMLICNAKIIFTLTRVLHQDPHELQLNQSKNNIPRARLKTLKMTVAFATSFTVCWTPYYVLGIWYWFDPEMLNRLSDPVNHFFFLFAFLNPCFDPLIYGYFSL
Background: Calcium flux is commonly read through the fluorescence of an indicator in the cells.

The target of assay [4] is KiSS-1 receptor (Homo sapiens) (UniProt Q969F8). The assay can be described thus: Human kisspeptin (KISS1R) small molecule agonists, calcium flux assay in KISS1R-HEK293 cells (AID 1920064; active = well fitted curve in the direction sought with a large enough effect in the repeat runs; an effect the other way counts as inactive or inconclusive). The procedure, abridged: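 Triplicate 15-concentration series were applied to dye-loaded human KISS1R HEK293 cells, and agonist-evoked calcium fluorescence was captured for 3 min.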
KiSS-1 receptor (Homo sapiens), sequence (Q969F8 whole entry, looked up): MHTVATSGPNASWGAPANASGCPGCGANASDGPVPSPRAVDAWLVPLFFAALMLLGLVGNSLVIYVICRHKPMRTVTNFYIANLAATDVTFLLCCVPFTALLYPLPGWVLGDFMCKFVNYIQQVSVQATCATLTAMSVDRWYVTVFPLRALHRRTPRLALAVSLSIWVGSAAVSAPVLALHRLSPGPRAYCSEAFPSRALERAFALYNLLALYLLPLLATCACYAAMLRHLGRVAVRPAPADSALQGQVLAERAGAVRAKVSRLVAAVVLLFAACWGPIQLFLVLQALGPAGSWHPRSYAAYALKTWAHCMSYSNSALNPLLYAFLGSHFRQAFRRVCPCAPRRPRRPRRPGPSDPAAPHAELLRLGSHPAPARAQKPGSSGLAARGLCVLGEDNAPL

The nature of assay [5]: p53 small molecule agonists, cell-based qHTS assay with human liver microsomes (AID 1963577). The method, boiled down: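 In this qHTS, p53 response-element beta-lactamase cells receive test compound together with a microsome/NADPH activating system (0.5 mg/mL final each) and are incubated 16 h at 37 C before LiveBLAzer fluorescence detection.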
A short description of assay [6]: p53 small molecule agonists, cell-based qHTS assay with rat liver microsomes (AID 1963578). The procedure, abridged: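 Agonist mode in p53RE-bla reporter cells, with compounds co-incubated 16 h at 37 C alongside 0.5 mg/mL rat liver microsomes and 0.5 mg/mL NADPH (final), followed by a 2 h LiveBLAzer detection step.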
Assay [7] can be described thus: p53 small molecule agonists, cell-based qHTS assay with human liver microsomes: qHTS cell viability counter screen (AID 1963579). Note: nearly all actives have a fitted effect of over 45% in size. Note: potency is the fitted concentration of half-maximal effect. The procedure, abridged: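 Metabolically activated exposure: compounds, human liver microsomes and NADPH (0.5 mg/mL final apiece) were added to p53RE-bla cells seeded 5 h earlier, left 16 h at 37 C, and then assessed for viability by CellTiter-Glo luminescence.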

The nature of assay [8]: p53 small molecule agonists, cell-based qHTS assay with rat liver microsomes: qHTS cell viability counter screen (AID 1963580). Note: nearly all actives have a fitted effect of over 45% in size. Note: potency is the fitted concentration of half-maximal effect. The method, boiled down: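 Counter screen for cytotoxicity under metabolic activation: rat liver microsomes and NADPH, 0.5 mg/mL final each, added with compounds to p53RE-bla HCT-116 cells; 16 h at 37 C, then ATP luminescence read.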
Assay [9] in a line: p53 small molecule agonists, cell-based qHTS assay: qHTS cell viability counter screen (AID 1963581). Note: nearly all actives have a fitted effect of over 45% in size. Note: potency is the fitted concentration of half-maximal effect. The procedure, abridged:
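Multiplexed with the reporter read, a CellTiter-Glo step (30 min, room temperature) gauges ATP-based viability of HCT-116 p53RE-bla cells after 16 h compound incubation at 37 C.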

Assay [10] can be described thus: p53 small molecule agonists, cell-based qHTS assay (AID 1963582; active = well fitted activation curve with a large enough effect in the signal ratio in the repeat runs, not every such curve was filed as active; the % refers to the signal ratio). The procedure, abridged:
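Beta-lactamase reporter cells (p53RE-bla) treated with compounds for 16 h at 37 C; FRET substrate, 2 h, room temperature; fluorescence intensity.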

The target in assay [11] is 5-hydroxytryptamine receptor 2A (Homo sapiens) (UniProt P28223). The assay can be described thus: 5-hydroxytryptamine receptor 2A (HTR2A) small molecule antagonists, cell-based qHTS assay (AID 1963586). Note: nearly all actives have a fitted effect of over 45% in size. Note: potency is the fitted concentration of half-maximal effect. The procedure, abridged: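 CHO cells stably expressing human HTR2A were plated for 18 h at 37 C, then loaded with calcium dye for 1 h. Compounds were preincubated 5 min at room temperature before DOI (4 nM solution) was added. Kinetic fluorescence was read for 3 min.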
5-hydroxytryptamine receptor 2A (Homo sapiens), sequence (P28223 whole entry, looked up): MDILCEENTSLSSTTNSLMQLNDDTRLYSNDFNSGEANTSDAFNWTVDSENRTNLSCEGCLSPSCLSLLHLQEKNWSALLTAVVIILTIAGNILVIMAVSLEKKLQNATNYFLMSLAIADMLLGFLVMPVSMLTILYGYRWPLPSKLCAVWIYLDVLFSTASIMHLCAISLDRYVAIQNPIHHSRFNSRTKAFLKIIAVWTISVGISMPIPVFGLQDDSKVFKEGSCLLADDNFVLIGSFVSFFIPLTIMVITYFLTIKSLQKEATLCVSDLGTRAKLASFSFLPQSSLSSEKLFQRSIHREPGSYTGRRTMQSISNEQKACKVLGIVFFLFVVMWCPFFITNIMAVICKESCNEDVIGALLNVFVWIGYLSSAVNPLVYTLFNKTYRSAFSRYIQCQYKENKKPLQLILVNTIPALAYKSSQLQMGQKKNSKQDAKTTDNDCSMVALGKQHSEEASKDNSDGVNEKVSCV

The target is the same in assay [12]. The assay is described as follows: 5-hydroxytryptamine receptor 2A (HTR2A) small molecule agonists, cell-based qHTS assay (AID 1963587). Note: nearly all actives have a fitted effect of over 30% in size. The procedure, abridged:
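HTR2A-CHO cells, plated 18 h at 37 C/5% CO2, dye-loaded 1 h at 37 C; compounds in DMSO added by pin tool (agonist mode). Intracellular calcium flux read as kinetic fluorescence on FDSS over 2 min at 1 s intervals.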

Assay [13] concerns the target Muscarinic acetylcholine receptor M1 (Homo sapiens) (UniProt P11229). The assay is described as follows: Cholinergic receptor muscarinic 1 (CHRM1) small molecule antagonists, cell-based qHTS assay (AID 1963588). Note: nearly all actives have a fitted effect of over 40% in size. The method, boiled down:
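Compounds were tested at 15 concentrations in three independent runs. Dye-loaded CHRM1-CHO cells were exposed 5 min at room temperature before stimulation by acetylcholine added at 50nM. Intracellular calcium was read kinetically on FDSS for 3 min.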

Assay [14] shares this target. The assay can be described thus: Cholinergic receptor muscarinic 1 (CHRM1) small molecule agonists, cell-based qHTS assay (AID 1963589). Note: nearly all actives have a fitted effect of over 35% in size. The procedure, abridged: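 qHTS, 15-point titration, 3 independent runs: compounds pin-transferred onto dye-loaded CHRM1-CHO cells (human M1), calcium fluorescence followed every second to detect agonism.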
The nature of assay [15]: cAMP Responsive Elements (CRE) small molecule antagonists, cell-based qHTS assay (AID 1963591; active = well fitted inhibition curve with a large enough effect in the signal ratio in the repeat runs, not every such curve was filed as active; the % refers to the signal ratio). The procedure, abridged:
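Fluorescence intensity from cleaved LiveBLAzer B/G substrate (2 h, room temperature) quantified CRE-bla activity in HEK 293T cells exposed 3 h to compound with 0.25 uM final NKH477.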

For assay [16], the target named is Beta-2 adrenergic receptor (Homo sapiens) (UniProt P07550). The assay can be described thus: Adrenergic beta2 receptor (ADRB2) small molecule antagonists, cell-based qHTS assay (AID 1963592). Note: series mostly up to about 92 µM; nearly all actives have a fitted effect of over 50% in size. The procedure, abridged: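 Assay format: CHO-ADRB2 cells, 18-20hr seeding at 37C/5% CO2, then compound plus 1nM isoproterenol agonist mix for 0.5hr RT. Homogeneous time-resolved fluorescence cAMP detection after 1hr, expressed as 665/615 nm ratio.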
Beta-2 adrenergic receptor (Homo sapiens), sequence (P07550 whole entry, looked up): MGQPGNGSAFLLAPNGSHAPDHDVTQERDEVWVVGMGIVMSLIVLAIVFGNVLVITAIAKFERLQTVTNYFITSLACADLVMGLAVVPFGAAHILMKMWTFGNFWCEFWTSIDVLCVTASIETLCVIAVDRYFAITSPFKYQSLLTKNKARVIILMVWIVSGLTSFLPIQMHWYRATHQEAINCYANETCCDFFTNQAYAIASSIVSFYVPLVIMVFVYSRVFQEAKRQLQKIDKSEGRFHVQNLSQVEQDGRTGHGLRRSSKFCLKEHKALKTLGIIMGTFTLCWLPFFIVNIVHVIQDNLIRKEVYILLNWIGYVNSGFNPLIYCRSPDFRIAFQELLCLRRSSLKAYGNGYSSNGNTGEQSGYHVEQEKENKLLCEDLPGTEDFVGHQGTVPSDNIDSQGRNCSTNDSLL

Assay [17] has as its target D(2) dopamine receptor (Homo sapiens) (UniProt P14416). The assay is described as follows: Dopamine D2 receptor (DRD2) small molecule antagonists, cell-based qHTS assay (AID 1963595; active = well fitted inhibition curve with a large enough effect in the signal ratio in the repeat runs, with a control signal flat; the % refers to the signal ratio). The method, boiled down: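 HEK293 cells stably expressing DRD2 were preincubated with 0.1 mM Ro20-1724, then with compound for 10 min at room temperature. Cells were stimulated with 200 nM NKH477 plus 12 nM quinpirole for 30 min, and cAMP was read by HTRF.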

Assay [18] in a line: cAMP Responsive Elements (CRE) small molecule agonists, cell-based qHTS assay (AID 1963590). The method, boiled down:
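Quantitative HTS for CRE agonists: HEK 293T CRE-bla cells, overnight plating, 3 h compound incubation at 37 C/5% CO2, then 2 h room-temperature LiveBLAzer B/G FRET substrate loading.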

Assay [19] concerns the target D(2) dopamine receptor (Homo sapiens) (UniProt P14416). The assay can be described thus: Dopamine D2 receptor (DRD2) small molecule agonists, cell-based qHTS assay (AID 1963594). Note: nearly all actives have a fitted effect of over 35% in size. The method, boiled down:
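HEK293 cells stably expressing DRD2 were cultured 24 h at 37 C, then given Ro20-1724 (0.1 mM final) and compounds for 10 min at room temperature. NKH477 (200nM) was then added for 30 min. cAMP was read by HTRF.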

Results filed as inconclusive are left out. Calls of active or inactive are those of the source. Unless noted, calls come from the whole dose curve.

Muscarinic acetylcholine receptor M1 (Homo sapiens), sequence (P11229 whole entry, looked up): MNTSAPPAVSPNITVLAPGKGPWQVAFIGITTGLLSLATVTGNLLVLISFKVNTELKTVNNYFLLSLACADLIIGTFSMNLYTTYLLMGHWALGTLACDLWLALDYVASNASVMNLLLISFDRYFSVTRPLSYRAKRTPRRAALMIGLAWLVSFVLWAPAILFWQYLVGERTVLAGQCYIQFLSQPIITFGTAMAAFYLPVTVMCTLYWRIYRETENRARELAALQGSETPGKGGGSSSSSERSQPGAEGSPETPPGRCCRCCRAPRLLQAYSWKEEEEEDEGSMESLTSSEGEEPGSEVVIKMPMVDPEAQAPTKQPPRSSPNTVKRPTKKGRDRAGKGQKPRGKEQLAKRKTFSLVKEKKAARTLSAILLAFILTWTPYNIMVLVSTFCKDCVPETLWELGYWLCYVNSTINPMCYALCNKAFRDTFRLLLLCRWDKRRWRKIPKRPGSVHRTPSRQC
D(2) dopamine receptor (Homo sapiens), sequence (P14416 whole entry, looked up): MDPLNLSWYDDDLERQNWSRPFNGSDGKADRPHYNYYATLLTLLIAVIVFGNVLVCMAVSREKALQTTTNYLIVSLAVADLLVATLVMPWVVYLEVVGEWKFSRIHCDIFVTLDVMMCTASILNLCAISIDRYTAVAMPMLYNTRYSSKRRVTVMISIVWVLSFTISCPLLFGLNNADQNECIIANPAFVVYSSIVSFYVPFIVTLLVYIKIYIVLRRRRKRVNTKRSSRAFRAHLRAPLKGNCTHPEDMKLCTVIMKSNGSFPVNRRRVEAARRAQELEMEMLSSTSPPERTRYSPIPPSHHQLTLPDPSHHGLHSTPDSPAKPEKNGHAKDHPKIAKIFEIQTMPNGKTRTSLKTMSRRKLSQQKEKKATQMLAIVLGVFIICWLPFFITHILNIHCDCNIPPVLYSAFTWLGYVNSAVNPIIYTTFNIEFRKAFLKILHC

On to `COc1ccc(-c2ccccc2)cc1NNC(=O)OC(C)C`, for which the Potency result in assay [1], in assay [2], in [3], in [4], in assay [5] and in assay [6] was “inactive” in each case. In addition, the Potency result in assay [7], in assay [8], in assay [9], in assay [10], in [11] and in assay [12] was “inactive” each time. Further, the Potency entry in assay [13], in [14], in [15], in [16] and in assay [17] was “inactive” each time.

For `O=c1[nH]c2ccccc2o1`, the Potency entry in assay [1], in [2], in assay [3], in assay [4], in assay [7] and in assay [8] was “inactive” throughout. For the same compound, the Potency entry in assay [9], in assay [11], in assay [12], in assay [13], in [14] and in assay [18] was “inactive” throughout. Besides, the Potency result in assay [15], in assay [16], in assay [19] and in assay [17] was “inactive” in each case.

In the case of `COC(=O)C1(O)c2ccccc2-c2ccccc21`, the Potency entry in assay [1], in [2], in assay [3], in [4], in assay [5] and in [7] was “inactive” each time. For the same compound, the Potency result in [8], in assay [9], in assay [10], in assay [12], in assay [13] and in assay [14] was “inactive” in each case. Moreover, the Potency entry in assay [18], in assay [15], in assay [16], in assay [19] and in assay [17] was “inactive” in each case.

As to `C[N+](C)=CCl`, the Potency entry in assay [1], in assay [2], in [3], in assay [4], in assay [7] and in assay [8] was “inactive” each time. Besides, the Potency entry in assay [9], in [11], in assay [12], in [13], in assay [14] and in assay [18] was “inactive” in each case. The Potency entry in assay [15], in assay [16], in [19] and in [17] was “inactive” in each case.

Take `CCOP(=S)(OCC)SCSP(=S)(OCC)OCC`: the Potency entry in assay [1], in [3], in [4], in assay [7], in assay [8] and in assay [9] was “inactive” each time. The Potency entry in assay [10], in assay [14], in [15], in assay [16], in assay [19] and in assay [17] was “inactive” in each case. The Potency in assay [2] was 68.6 µM (active).

As to `CCOC(=O)C1(c2ccccc2)CCN(CCc2ccc(N)cc2)CC1`, the Potency entry in [1], in assay [2], in assay [3], in assay [4], in assay [5] and in assay [6] was “inactive” each time. The Potency result in assay [7], in assay [8], in assay [9], in [10], in [12] and in assay [18] was “inactive” in each case. Besides, the Potency entry in [15], in assay [16] and in assay [17] was “inactive” throughout.

On to `O=C(N[C@H]1CN2CCC1CC2)c1cc2ccoc2cn1`, for which the Potency entry in assay [1], in assay [2], in assay [3], in assay [4], in assay [5] and in assay [6] was “inactive” each time. In addition, the Potency entry in [7], in [8], in assay [9], in assay [10], in assay [14] and in [18] was “inactive” each time. Moreover, the Potency entry in assay [16], in assay [19] and in assay [17] was “inactive” each time.

On to `CC(C)(c1ccc(O)c(-c2ccccc2)c1)c1ccc(O)c(-c2ccccc2)c1`, for which the Potency in assay [1] was 13.7 µM (active); in assay [7] it was 18.2 µM (active); in assay [8], 20.4 µM (active); in assay [9], 20.4 µM (active); in assay [11], 18.8 µM (active). In addition, the Potency result in assay [2], in assay [3], in [4], in assay [5], in [6] and in assay [12] was “inactive” in each case. Further, the Potency result in assay [13], in assay [14] and in [19] was “inactive” in each case.
